# Where “and” joins values, the source holds several entries; their conditions need not be identical. Identical values can stand only once. Records with an inconclusive call do not appear. Calls of active or inactive are those of the source. Unless noted, calls follow the shape of the full dose curve.
# How the values were obtained:
# [1] = target: Alpha-galactosidase A (Homo sapiens) (UniProt P06280); experiment: Counterscreen for Glucocerebrosidase Inhibitors: qHTS Assay for Human alpha-Galactosidase at pH 4.5 (AID 992; active = well fitted curve in the direction sought with a large enough effect; an effect the other way counts as inactive or inconclusive; also: 0% is about no effect)
# Chain of Alpha-galactosidase A (Homo sapiens) (P06280 whole entry, looked up): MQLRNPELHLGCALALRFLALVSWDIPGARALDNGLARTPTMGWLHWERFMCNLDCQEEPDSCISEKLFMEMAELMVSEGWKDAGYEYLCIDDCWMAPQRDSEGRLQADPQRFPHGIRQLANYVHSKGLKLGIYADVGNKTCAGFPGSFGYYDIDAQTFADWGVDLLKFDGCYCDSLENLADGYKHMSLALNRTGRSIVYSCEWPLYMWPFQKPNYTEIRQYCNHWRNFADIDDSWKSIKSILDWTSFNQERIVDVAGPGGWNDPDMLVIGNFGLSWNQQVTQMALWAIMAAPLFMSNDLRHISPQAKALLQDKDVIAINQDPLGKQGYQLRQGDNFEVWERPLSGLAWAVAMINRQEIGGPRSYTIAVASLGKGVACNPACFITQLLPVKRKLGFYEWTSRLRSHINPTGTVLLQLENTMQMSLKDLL
# In short: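 Steps: enzyme (2 nM final), then compound across 0.7 nM to 77 uM, then 80 uM fluorogenic galactopyranoside substrate; incubate 20 min at room temperature; quench at pH 10; measure fluorescence at 365/440 nm.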
# [2] = target: alpha-glucosidase (Oryza sativa, rice) (UniProt Q653V4); experiment: Counterscreen for Glucocerebrosidase Inhibitors: qHTS Assay for Rice alpha-Glucosidase at pH 5.0 (AID 997; active = well fitted curve in the direction sought with a large enough effect; an effect the other way counts as inactive or inconclusive;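 also: 0% = full activity with enzyme and -100% = basal without enzyme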)
# In short: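 Endpoint fluorogenic assay at pH 5.0: compounds (0.7 nM to 77 uM) titrated against 4 nM rice enzyme and 400 uM 4-MU-alpha-glucoside for 20 min at room temperature; NaOH/glycine stop, read ex 365/em 440 nm, Hill-fitted AC50.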
# [3] = Validation of Assay for Modulators of Lamin A Splicing (AID 1459; active = well fitted curve in the direction sought with a large enough effect in the signal ratio; the % refers to the signal ratio;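 also: cells exposed to compound for two days before reading; 0% is about no effect; ratio rise marks activators and ratio drop marks inhibitors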)
# In short: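 Readout: ratio of GFP (500-530 nm) to RFP (575-640 nm) total object intensity by 488 nm laser-scanning cytometry after 48 hrs. Cells were HeLa S3 clones carrying lamin A-EGFP minigene plus DsRed2 viability reporter; vehicle 0.5% DMSO final.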
# [4] = qHTS Assay for Lipid Storage Modulators (AID 1519); details: Drosophila S3 cells, BODIPY lipid droplet/cell ratio, laser cytometry, cells loaded with oleic acid; as to activity change, negative = inhibition: % is scaled to controls: 0 for no effect and ±100 for the full control effect
# In short: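 Cells seeded at 5,000 per well were treated with compounds over a concentration series and loaded with oleic acid (400 uM, as added). Lipid droplet fluorescence (488 nm excitation, 500-530 nm channel) was read by laser-scanning cytometry and normalized to 20 uM Triacsin C.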
# [5] = Cell Viability - LYMP2-025 (AID 976; active = well fitted curve in the direction sought with a large enough effect; an effect the other way counts as inactive or inconclusive;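 also: cells exposed to compound for 24 h at 37 °C; plate controls were DMSO only for no effect and tetraoctylammonium bromide control for full effect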)
# In short: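 Luminescent ATP readout after 24 hr treatment of a human lymphoblastoid line (LYMP2-025, 2500 cells/well, 37 C). Reagent developed 30 min at room temperature; AC50 fitted with the Hill equation.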
# [6] = Cell Viability - LYMP2-026 (AID 989; active = well fitted curve in the direction sought with a large enough effect; an effect the other way counts as inactive or inconclusive;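 also: cells exposed to compound for 24 h at 37 °C; % is scaled to controls: 0 for no effect and ±100 for the full control effect; nearly all actives have a fitted effect of over 50% in size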)
# In short: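 Acute toxicity screen in complete culture medium, with 24 hr compound exposure at 37 C. Viability read as cellular ATP via luciferase reaction, with tetraoctylammonium bromide (6.4pM to 92 uM) as positive control.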
# [7] = measured here: cell count channel max response
# [8] = measured here: lipid channel max response
smiles,measurement,setting,value
CCCCCCCCCCCCCCCC(=O)NCCO,outcome,[1],inactive
same,outcome,[2],inactive
same,outcome,[3],inactive
OCC(O)CN1CCN(c2ccccc2)CC1 (stereo not given),"activity change, negative = inhibition",[4]; at 57.5 µM (top of the series),11.8% (inactive)
same,max response,[4]; [7],18.2%
same,max response,[4]; [8],35.4%
CC(CN(C)C)CN1c2ccccc2CCc2ccccc21 (stereo not given),outcome,[3],inactive
same,"activity change, negative = inhibition",[4]; at 57.5 µM (top of the series),8.3% (inactive) and -0.445% (inactive)
same,max response,[4]; [7],-4.41% and -13%
same,max response,[4]; [8],4.99% and -13.2%
CC(CN1c2ccccc2Sc2ccccc21)N(C)C (stereo not given),outcome,[3],inactive
same,"activity change, negative = inhibition",[4]; at 57.5 µM (top of the series),7.97% (inactive) and 1.76% (inactive)
same,max response,[4]; [7],24.2% and 6.53%
same,max response,[4]; [8],44.6% and 8.19%
OCc1cc(C(O)CNCCCCCCOCCCCc2ccccc2)ccc1O (stereo not given),outcome,[1],inactive
same,outcome,[2],inactive
same,outcome,[3],inactive
same,"activity change, negative = inhibition",[4]; at 57.5 µM (top of the series),-1.85% (inactive)
same,max response,[4]; [7],12.8%
same,max response,[4]; [8],10.1%
O=C1N=C(O)CN1/N=C/c1ccc(-c2ccc([N+](=O)[O-])cc2)o1,outcome,[3],inactive
C[C@](N)(Cc1ccc(O)cc1)C(=O)O,"activity change, negative = inhibition",[4]; at 57.5 µM (top of the series),2.05% (inactive)
same,max response,[4]; [7],7.9%
same,max response,[4]; [8],13.3%
O=C1NS(=O)(=O)c2ccccc21,"activity change, negative = inhibition",[4]; at 57.5 µM (top of the series),6.8% (inactive)
same,max response,[4]; [7],18.3%
same,max response,[4]; [8],29.2%
CCN(CC)CCOC(=O)C1(C2CCCCC2)CCCCC1,outcome,[1],inactive
same,outcome,[2],inactive
same,outcome,[3],inactive
same,"activity change, negative = inhibition",[4]; at 25.7 µM (top of the series),-3.18% (inactive)
same,"activity change, negative = inhibition",[4]; at 57.5 µM (top of the series),4.04% (inactive) and 0.569% (inactive)
same,max response,[4]; [7],0.165% and 5.59% and 10.8%
same,max response,[4]; [8],-2.15% and 9.9% and 9.37%
CNCC(O)c1ccc(O)c(O)c1 (stereo not given),outcome,[3],inactive
O=c1cc[nH]c(=S)[nH]1,"activity change, negative = inhibition",[4]; at 57.5 µM (top of the series),7.12% (inactive)
same,max response,[4]; [7],11.5%
same,max response,[4]; [8],29.2%
CC1=C(/C=C/C(C)=C/C=C/C(C)=C/C(=O)O)C(C)(C)CCC1,"activity change, negative = inhibition",[4]; at 57.5 µM (top of the series),0.149% (inactive)
same,max response,[4]; [7],-9.37%
same,max response,[4]; [8],-7.9%
CCN(CC)CCCC(C)Nc1c2ccc(Cl)cc2nc2ccc(OC)cc12 (stereo not given),"activity change, negative = inhibition",[4]; at 57.5 µM (top of the series),9.16% (inactive) and 1.41% (inactive)
same,max response,[4]; [7],2.35% and -26.6%
same,max response,[4]; [8],14.1% and -23.7%
COC(=O)C1=C(C)NC(C)=C(C(=O)OC)C1c1ccccc1[N+](=O)[O-],outcome,[5],inactive
same,Potency,[6],inactive
same,outcome,[1],inactive
same,outcome,[2],inactive
same,outcome,[3],inactive
Cc1c(Cl)cccc1Nc1ccccc1C(=O)O,"activity change, negative = inhibition",[4]; at 25.7 µM (top of the series),-0.93% (inactive)
same,max response,[4]; [7],-6.86%
same,max response,[4]; [8],-11.8%
CCN(CC)CCNC(=O)c1cc(Cl)c(N)cc1OC,outcome,[1],inactive
same,outcome,[2],inactive
same,outcome,[3],inactive
same,"activity change, negative = inhibition",[4]; at 25.7 µM (top of the series),-0.223% (inactive)
same,"activity change, negative = inhibition",[4]; at 57.5 µM (top of the series),6.86% (inactive)
same,max response,[4]; [7],-7.61% and 4.16%
same,max response,[4]; [8],-6.48% and 12.9%
COc1ccc(Cl)cc1C(=O)NCCc1ccc(S(=O)(=O)NC(=O)NC2CCCCC2)cc1,outcome,[1],inactive
same,outcome,[2],inactive
same,outcome,[3],inactive
same,"activity change, negative = inhibition",[4]; at 25.7 µM (top of the series),1.56% (inactive)
same,"activity change, negative = inhibition",[4]; at 57.5 µM (top of the series),12.5% (inactive) and -0.0195% (inactive)
same,max response,[4]; [7],8.8% and 2.97% and -31.1%
same,max response,[4]; [8],12.4% and 18.9% and -32.5%
CC1(C)OC(=O)NC1=O,"activity change, negative = inhibition",[4]; at 25.7 µM (top of the series),-0.879% (inactive)
same,max response,[4]; [7],-12%
same,max response,[4]; [8],-11.9%
C[C@H](N)[C@H](O)c1cccc(O)c1,"activity change, negative = inhibition",[4]; at 25.7 µM (top of the series),-0.37% (inactive)
same,max response,[4]; [7],15.1%
same,max response,[4]; [8],15%
CN1CCN(C2Cc3ccccc3Sc3ccc(Cl)cc32)CC1 (stereo not given),outcome,[3],inactive
same,"activity change, negative = inhibition",[4]; at 57.5 µM (top of the series),1.27% (inactive)
same,max response,[4]; [7],-11.4%
same,max response,[4]; [8],-9.31%
CNCCC(Oc1ccc(C(F)(F)F)cc1)c1ccccc1 (stereo not given),outcome,[3],inactive
CC(=O)c1ccc2c(c1)N(CCCN(C)C)c1ccccc1S2,"activity change, negative = inhibition",[4]; at 25.7 µM (top of the series),-1.98% (inactive)
same,max response,[4]; [7],0.996%
same,max response,[4]; [8],-1.83%
CCOc1ccc2ccccc2c1C(=O)N[C@@H]1C(=O)N2[C@@H]1SC(C)(C)[C@@H]2C(=O)O,"activity change, negative = inhibition",[4]; at 25.7 µM (top of the series),-0.855% (inactive)
same,max response,[4]; [7],-15.7%
same,max response,[4]; [8],-15.1%
C=Cc1c(C)c2cc3[nH]c(cc4nc(cc5nc(cc1[nH]2)C(C)=C5CCC(=O)O)C(CCC(=O)O)=C4C)c(C)c3C=C,outcome,[1],inactive
same,outcome,[2],inactive
same,outcome,[3],inactive
same,"activity change, negative = inhibition",[4]; at 57.5 µM (top of the series),12.2% (inactive)
same,max response,[4]; [7],1.69%
same,max response,[4]; [8],21.3%
N=c1c[n+](N2CCOCC2)[n-]o1,outcome,[1],inactive
same,outcome,[2],inactive
same,outcome,[3],inactive
same,"activity change, negative = inhibition",[4]; at 57.5 µM (top of the series),-0.431% (inactive)
same,max response,[4]; [7],25.9%
same,max response,[4]; [8],27.5%
CC(C)(C(=O)O)c1ccc(C(O)CCCN2CCC(C(O)(c3ccccc3)c3ccccc3)CC2)cc1 (stereo not given),outcome,[3],inactive
same,"activity change, negative = inhibition",[4]; at 57.5 µM (top of the series),2.57% (inactive) and -0.0758% (inactive)
same,max response,[4]; [7],23% and -17.7%
same,max response,[4]; [8],28% and -18.6%
CC1=C(CC(=O)O)c2cc(F)ccc2/C1=C\c1ccc(S(C)(=O)=O)cc1,outcome,[1],inactive
same,outcome,[2],inactive
same,outcome,[3],inactive
CC(C)(C)c1onc(OCP(=O)(O)O)c1CC(N)C(=O)O (stereo not given),outcome,[3],inactive
same,"activity change, negative = inhibition",[4]; at 57.5 µM (top of the series),-0.922% (inactive)
same,max response,[4]; [7],-37.6%
same,max response,[4]; [8],-40.1%
CCCCN1CCCC[C@H]1C(=O)Nc1c(C)cccc1C,"activity change, negative = inhibition",[4]; at 25.7 µM (top of the series),-1.47% (inactive)
same,max response,[4]; [7],8.59%
same,max response,[4]; [8],9.64%
Cc1cc2c(cc1S(N)(=O)=O)S(=O)(=O)CCC2,"activity change, negative = inhibition",[4]; at 25.7 µM (top of the series),-2.69% (inactive)
same,max response,[4]; [7],5.71%
same,max response,[4]; [8],1.67%
CN(C)CCCN1c2ccccc2CCc2ccccc21,outcome,[1],inactive
same,outcome,[2],inactive
same,"activity change, negative = inhibition",[4]; at 25.7 µM (top of the series),-3.67% (inactive)
same,"activity change, negative = inhibition",[4]; at 57.5 µM (top of the series),-1.66% (inactive) and 1.56% (inactive)
same,max response,[4]; [7],-3.16% and 7.78% and 14.5%
same,max response,[4]; [8],-7.45% and 10.3% and 14.3%
O=C(O)c1ccccc1O,"activity change, negative = inhibition",[4]; at 57.5 µM (top of the series),9.55% (inactive)
same,max response,[4]; [7],11.4%
same,max response,[4]; [8],27.4%
Nc1ccc(S(=O)(=O)Nc2ccc(Cl)nn2)cc1,"activity change, negative = inhibition",[4]; at 25.7 µM (top of the series),0.129% (inactive)
same,"activity change, negative = inhibition",[4]; at 57.5 µM (top of the series),9.01% (inactive)
same,max response,[4]; [7],5.02% and 19.5%
same,max response,[4]; [8],5.1% and 34.7%
